Source: PubChem (The Scripps Research Institute Molecular Screening Center)
TEAD-YAP inh: TEAD-YAP interaction inhibition, primary screen, TEAD-YAP interaction inhibitor project, luminescence, HEK-TIYL cells; TEAD-Gal4/YAP UAS-luciferase luminescence; inhibition, % at 9.12 µM; 1.4% of 640,000 active; AID 1259422, 2018; in the data active = inhibition above about 32%;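 note: 0% = median of test compound wells and 100% = reference inhibitor wells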
MITF primary: MITF inhibitors, primary screen, biochemical, AlphaScreen, human | inhibition, % at 2.6 µM | AlphaScreen MITF homodimerization, bead proximity signal | Microphthalmia-associated transcription factor (Homo sapiens), O75030 | 0.91% of 650,000 active; in the data active = inhibition above about 50%;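 note: 0% = vehicle wells with protein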
Target sequence (O75030 whole entry, looked up): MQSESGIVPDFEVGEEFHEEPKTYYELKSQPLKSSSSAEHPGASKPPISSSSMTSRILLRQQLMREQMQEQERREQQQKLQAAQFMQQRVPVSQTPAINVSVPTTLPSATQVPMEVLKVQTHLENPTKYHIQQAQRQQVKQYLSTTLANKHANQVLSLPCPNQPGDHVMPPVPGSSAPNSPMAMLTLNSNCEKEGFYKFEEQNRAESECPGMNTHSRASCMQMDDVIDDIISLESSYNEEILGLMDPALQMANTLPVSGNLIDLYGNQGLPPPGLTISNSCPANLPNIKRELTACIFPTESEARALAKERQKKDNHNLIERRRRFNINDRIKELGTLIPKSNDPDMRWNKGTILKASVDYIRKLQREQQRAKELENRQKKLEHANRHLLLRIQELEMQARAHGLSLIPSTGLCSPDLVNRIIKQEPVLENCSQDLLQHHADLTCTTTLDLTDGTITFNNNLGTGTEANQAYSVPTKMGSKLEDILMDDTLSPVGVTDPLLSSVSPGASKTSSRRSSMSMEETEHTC
FBW7 act: FBW7 E3 ligase activators, primary screen, biochemical, AlphaScreen, human; F-box/WD repeat-containing protein 7 (Homo sapiens), Q969H0; AlphaScreen FBW7–phospho-cyclin E peptide binding, activator screen; normalized activity (activation), % at 26.1 µM; 0.13% of 650,000 active; in the data active = normalized activity above about 1.9%;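 note: purified mutant Fbw7 with reduced substrate affinity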
GPR151 activ: activators of human GPR151, primary screen, cell-based, PathHunter beta-arrestin, luminescence. PathHunter beta-arrestin GPR151 cells. activation, % at 11.2 µM. G-protein coupled receptor 151 (Homo sapiens), Q8TDV0. 1% of 650,000 active; in the data active = activation above about 4.9%;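 note: 0% = median of compound wells and 100% = cells with positive control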
GPR151 conf act: GPR151 activators, triplicate retest, confirmation, cell-based, PathHunter beta-arrestin, luminescence; GPR151 PathHunter beta-arrestin cells, 90 min; % of EA-reagent control over plate median; AID 1508609, 2020; activation, % at 11.2 µM; shares compounds with GPR151 activ; 6,700 tested, under 10 active;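 active = mean percent activation across replicates above the confirmation screen cutoff of 4.91%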
GPR119 ag: GPR119 activators in beta-arrestin cells, counter-screen for GPR151 activator project, cell-based, PathHunter beta-arrestin, luminescence, triplicate; shares compounds with GPR151 activ; activation, % at 11.2 µM; 90 min; 0 = compound-well median, 100 = enzyme-acceptor control; AID 1508611, 2020; 0.3% of 6,700 active;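 active = mean percent activation in the counterscreen above 29.09%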;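 note: counterscreen on off-target GPR119 to flag nonselective hits from the GPR151 activator screen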
Active calls of the source: *; / = no result given. Shown are actives, neighbours in structure and some others; about 3.5% of the full set was active somewhere.

SMILES	TEAD-YAP inh	MITF primary	FBW7 act	GPR151 activ	GPR151 conf act	GPR119 ag
CCOC(=O)c1c(NC(=O)/C=C/C(=O)O)sc2c1CCCCC2	21.0	-4.4	-0.1	1.5	/	/
Fc1ccc(-c2cnn3c(NCCc4cccnc4)ccnc23)cc1Cl	-61.7	-11.3	-0.5	0.5	/	/
O=C(O)C1CC=C(Cl)CC1C(=O)Nc1ccn[nH]1 (stereo not drawn)	6.3	-6.4	-0.3	10.0*	0.4	0.2
Cc1cc(NC(=O)Cn2cnc([N+](=O)[O-])n2)nn1CC(=O)NCc1ccco1	1.4	-0.1	0.1	5.5*	-0.7	-11.2
CC(C)c1ccc(CCNCCC(=O)O)cc1	-1.9	41.7	-0.1	-1.5	/	/
CC(=O)O[C@]1(C(C)=O)CC[C@H]2[C@@H]3C=C(Cl)C4=CC(=O)CC[C@]4(C)[C@H]3CC[C@@]21C	/	15.7	-0.1	5.2*	0.0	15.3
CCN1CCC(N(Cc2ccco2)C(=O)NC2CCCC2)CC1	-0.5	-5.7	-0.1	5.0*	0.8	-3.9
Cc1nnsc1C(=O)N1C2CCC1CC(c1ccc(F)cc1)C2 (stereo not drawn)	16.0	-19.4	0.1	12.2*	-0.4	1.2
C=CCOc1ccccc1CN1CCc2nncn2CC1	-2.8	4.8	0.0	7.4*	0.1	4.3
CCOC(=O)c1ccc(NC(=O)c2ccc([N+](=O)[O-])cc2)cc1	-4.2	4.1	-0.1	0.4	/	/
COc1cc2nc(Nc3ccccc3)nc(Nc3ccccc3)c2cc1OC	10.0	-7.2	0.0	1.5	/	/
COc1ccc(CN2CCC(Nc3ccc4[nH]ncc4c3)C2)cc1 (stereo not drawn)	-6.6	9.5	0.0	0.3	/	/
Nc1ncnc2nc(SCCO)[nH]c12	-7.0	-8.9	-0.2	7.0*	-1.0	-4.9
COc1cccc(C(=O)N2CCN(C3CCCCC3)CC2)c1	-3.4	44.5	0.3	-0.9	/	/
COc1cccc(CC2(C3CCN(Cc4cccnc4)CC3)NC(=O)N(C)C2=O)c1 (stereo not drawn)	-1.6	-5.2	0.1	0.5	/	/
c1ccc(CN2CCC(N3CCN(Cc4ccccn4)CC3)CC2)cc1	3.8	40.2	0.7	-1.9	/	/
O=[N+]([O-])c1ccc(Sc2n[nH]c(-c3ccncc3)n2)nc1	5.3	5.1	-0.1	-0.2	/	/
Cc1cccc(NS(=O)(=O)c2cn(C)c(=O)n(C)c2=O)c1	-5.8	-4.3	-0.2	5.9*	0.8	11.8
CCOc1ccc(/C=C2\NC(=S)N(C)C2=O)c(OCC)c1	9.8	10.5	0.0	-0.4	/	/
CCOc1ccc(-n2c(-c3ccccc3)csc2=NC(C)=O)cc1	-4.8	-1.0	0.1	-1.1	/	/
COC(=O)C(NC(=O)c1ccc(Br)cc1)c1ccccc1 (stereo not drawn)	15.7	-3.6	-0.1	9.0*	2.1	11.6
Cc1ccccc1N(CC(=O)NCCC(C)C)C(=O)CCC(=O)Nc1ccccn1	-2.5	9.3	0.2	2.0	/	/
CC(=O)c1ccc(OC(=O)c2cccc(Br)c2)cc1	-18.5	23.4	0.1	17.3*	1.6	4.0
CCN(CC)C(=O)Cn1cnc2sc(C(=O)Nc3cc(C)ccc3OC)c(C)c2c1=O	-3.4	-2.6	0.1	4.9*	1.9	5.1
CCOC(=O)C1CCN(Cc2cccc(OC)c2O)CC1	-3.4	19.5	0.1	0.0	/	/
SMILES	TEAD-YAP inh	MITF primary	FBW7 act	GPR151 activ	GPR151 conf act	GPR119 ag
O=C(c1ccccc1)N1CCN(C(=O)c2cc3c(s2)CCCCC3)CC1	1.8	7.6	0.3	-1.0	/	/
CCOC(=O)c1ccc(NC(=O)CSc2nc3c(c(=O)n2CC)SC(C)C3)cc1 (stereo not drawn)	20.1	1.9	-0.1	5.1*	1.1	10.1
CC(=O)N1CCCN(S(=O)(=O)c2cccc3cnccc23)CC1	-5.5	3.0	-0.6	5.4*	-0.2	5.4
Cc1ccc(CSc2nnc(NC(=O)Cn3cnc4ccccc4c3=O)s2)cc1	-12.1	2.2	0.2	5.0*	-0.3	0.6
Cc1cccc(NC(=O)c2ccc(F)cc2[N+](=O)[O-])c1C	5.4	7.2	-0.1	-0.1	/	/
COc1cc(/C=N/n2c(-c3ccncc3)n[nH]c2=S)cc(Br)c1O	4.4	-7.2	0.0	5.0*	-0.5	-7.2
COc1cccc(NC(=O)c2nccnc2C(=O)O)c1	-0.1	-0.6	0.0	-1.3	/	/
CCOC(=O)CSC1=C(C#N)C(c2ccc(Cl)cc2)CC(=O)N1 (stereo not drawn)	-13.0	-1.2	0.0	-1.2	/	/
Cc1ccc(NC(=O)COc2ncnc3ccc(Br)cc23)cc1[N+](=O)[O-]	0.6	10.7	-0.1	3.4	/	/
O=C(O)c1ccc(CNCc2ccc(Cl)cc2Cl)cc1	15.2	19.1	0.7	8.9*	-1.5	-15.2
CN(C)c1cccc(Nc2nc(Nc3ccc(N4CCOCC4)cc3)c3ncn(-c4ccsc4)c3n2)c1	8.8	4.7	-0.2	-0.4	/	/
Cc1cc(C)c(NC(=O)c2cc([N+](=O)[O-])ccc2N2CCOCC2)c(C)c1	2.3	-4.2	-0.1	-0.1	/	/
Cc1cc(OCCCNCCN(C)C)ccc1[N+](=O)[O-]	-5.7	-3.5	-0.2	5.4*	-0.3	-10.5
Cc1noc(C)c1-c1nc2ncnc(NC3CC3)c2[nH]1	-13.9	4.0	0.1	5.5*	-0.2	-4.0
CCOC(=O)c1c(NC(=O)c2ccc(S(=O)(=O)N3CCOCC3)cc2)sc(C(C)=O)c1C	-6.9	7.4	0.1	-0.3	/	/
Cc1nc2c(c(C)nn2C(C)(C)C)c(C)c1CCC(=O)N1CCCCCC1	1.8	7.9	-0.1	-1.1	/	/
COc1cc(C)c(C(C)C)cc1S(=O)(=O)NCc1ccccc1	3.2	16.9	0.1	-0.4	/	/
O=C(Nc1cc(Oc2ccc(F)cc2F)cc([N+](=O)[O-])c1)c1oc(=O)c2ccccc2c1-c1ccccc1	-8.0	0.9	0.3	5.5*	-0.4	7.6
CS(=O)(=O)N(Cc1ccccc1Cl)c1ccc(C(=O)N2CCCC2)cc1	2.0	13.5	0.1	9.2*	0.4	-1.1
CC(C)NC(=O)CN1C(=O)COc2ccc(C(C)(C)C)cc21	-4.7	1.1	-0.1	5.8*	0.4	8.2
CCCCC[C@H](O)/C=C/[C@H]1C(=O)C[C@H](O)[C@@H]1CCCCCCC(=O)O	/	17.9	/	9.7*	0.3	10.0
O=C(CSc1nnnn1C1CCCCC1)NCc1cccc(C(=O)O)c1	5.3	-2.8	0.2	3.2	/	/
CC1Cc2ccccc2N1C(=O)Cn1nnc2ccccc2c1=O (stereo not drawn)	-7.8	4.9	-0.2	-0.2	/	/
CCc1c(C)nc(SCCc2ccccc2)[nH]c1=O	-8.9	4.2	-0.2	5.4*	-0.8	-11.6
